PubChem BioAssay AID743279 (National Center for Advancing Translational Sciences (NCATS), 2014)
The whole screen tested about 360,000 compounds, of which about 17,000 (4.7%) were called active. Roughly 5% stayed inconclusive and do not appear here. No stated cut-off is given here; in the data, active means activity change below about -50%; inconclusive means mostly about -30% to -49%; inactive means weaker than that. Many of the other results were omitted from the sample, so actives are more common in it than they were.

test: qHTS for Inhibitors of Inflammasome Signaling: IL-1-beta AlphaLISA Primary Screen; settings: THP-1 LPS/ATP IL-1B secretion, 16 h; at 57.5 µM, hits give low values
Method in brief: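 THP-1 cells pretreated 1 hr with compounds (up to 57.5 uM final), then stimulated with LPS (250 ng/mL final) plus ATP (1.25 mM final); secreted IL-1B measured by AlphaLISA after 16 hr, decreased signal indicating inhibition.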
On the % scale 0 is the no-effect control and ±100 the full control effect.

| SMILES | activity change |
| --- | --- |
| COc1ccc(-c2cc(NC=O)c3ncc(-c4ccccc4)n3c2)cc1OC | -59.3% (active) |
| O=C(/C=C/c1ccc2c(c1)OCCO2)c1ccc(O)cc1 | -103% (active) |
| COc1cccc(/C=C/c2ccc3ccccc3n2)c1OC(C)=O | -103% (active) |
| CSC1=N/C(=C\C=C\c2cccs2)C(=O)S1 | -92.1% (active) |
| Cc1[nH]c2ccccc2c1C(=O)c1cc([C@H](NC(=O)OC(C)(C)C)C(C)C)sc1N | -6.92% (inactive) |
| CCNC(=O)COC(=O)/C=C/c1c(C)nn(Cc2cccc(OC)c2)c1Cl | -4.38% (inactive) |
| COc1cc(C(=S)NC2CCCCC2)ccc1O | 5.59% (inactive) |
| Cc1ccc(S(=O)(=O)N(CCc2ccccc2)c2ccc3c(c2)C2CC3CCN2C(=O)OCc2ccccc2)cc1 (stereo not drawn) | -16.8% (inactive) |
| Cc1cccc(C(=O)Nc2ccc3c(c2)C(=O)N(CC(C)C)C3=O)c1 | 0.513% (inactive) |
| COc1cccc(NC(=O)CN(C)C(=O)CSC(=S)N2CCCC2)c1 | 6.49% (inactive) |
| CC(=O)Nc1ccc(CNc2nc(NCCN(C)C)nc3cc(-c4ccccc4)sc23)cc1 | -108% (active) |
| CCCCC(=O)N(C)c1c(CC)nc2c(OCc3ccc(S(C)(=O)=O)cc3)cccn12 | 28.1% (inactive) |
| CN(C)C(=O)c1nc2ccc(Cl)cn2c1CNCc1cccc(OC(F)(F)F)c1 | 32.2% (inactive) |
| CCCCNCCS(=O)(=O)NCc1ccccc1 | 24.2% (inactive) |
| Cc1cccc(CS(=O)(=O)c2ncc(Cl)c(C(=O)Nc3ccc(F)cc3)n2)c1 | -93.5% (active) |
| C=CCn1c(CC(=O)Nc2cccc(OC)c2)nnc1SCC(=O)NC1CCCCC1 | -18.6% (inactive) |
| CSc1ncnc2c1ncn2CCCNCC(C)c1ccccc1 (stereo not drawn) | 17.6% (inactive) |
| O=C(N/N=C/c1cccc(Br)c1)c1ccc(N2CCCC2=O)cc1 | -55.3% (active) |
| CCOc1ccc(C(C)=O)cc1COC(=O)CN1C(=O)NC2(CCCC2)C1=O | -1.02% (inactive) |
| CN(CC(=O)Nc1cccc(F)c1)C(=O)CC1CCCC1 | 0.0851% (inactive) |
| Cc1noc(C)c1/C=N/Nc1ccc2ccccc2n1 | -70.6% (active) |
| CC(=O)Nc1cc(-c2ccc(N3CCN(C)CC3)cc2)cn2c(-c3ccc(F)cc3)cnc12 | -91.8% (active) |

| SMILES | activity change |
| --- | --- |
| O=S1(=O)CCOC[C@H](Cc2ccccc2)N1Cc1ccccc1Br | -7.15% (inactive) |
| CNC(=O)c1csc(-c2ccccc2)n1 | -4.77% (inactive) |
| CN(Cc1ccccc1F)c1cc2c(c3c1ccn3C)C1CCC2O1 (stereo not drawn) | 38.3% (inactive) |
| O=C(CSCc1ccccc1)Nc1ccccc1 | 0.36% (inactive) |
| NS(=O)(=O)c1ccc(NC(=O)COC(=O)c2c3c(nc4ccccc24)/C(=C\c2ccc4c(c2)OCO4)CCC3)cc1 | -62.6% (active) |
| CN1C(=O)C(CC(=O)Nc2ccccc2)S/C1=N/c1nccs1 (stereo not drawn) | -2.9% (inactive) |
| CCCCn1c(N)c(N(CCC(C)C)C(=O)COC(=O)c2cccnc2OCC)c(=O)[nH]c1=O | -17.5% (inactive) |
| COC(=O)c1ccccc1NS(=O)(=O)c1ccc2[nH]c(=O)[nH]c2c1 | -16.3% (inactive) |
| CC(C)N(C(=O)[C@H]1C[C@H](CC(=O)NCCC2=CCCCC2)C(=O)N2CCc3c([nH]c4cc(CCC(=O)N(C)C)ccc34)[C@]12C)C(C)C | -51.9% (active) |
| O=C1OCCN1C(=O)[C@H]1[C@H](c2ccc(Cl)cc2)C(c2cccc(Cl)c2)=NN1c1ccc(Br)cc1 | -23.1% (inactive) |
| O=C(Cn1nnc(N2CCCCC2)n1)c1ccc(Cl)c(Cl)c1 | -1.15% (inactive) |
| CCC(c1nnnn1-c1ccc2c(c1)OCCO2)N1CCN(c2ccc(C(F)(F)F)cn2)CC1 (stereo not drawn) | 25.4% (inactive) |
| COc1ccc(C2(O)C(=O)Nc3ccccc32)cc1 (stereo not drawn) | 16% (inactive) |
| CNS(=O)(=O)c1cnccc1N1CCN(c2cccc(C)c2)CC1 | -2.21% (inactive) |
| COc1ccc(CCNC(=O)COC(=O)Cc2cc(OC)c(OC)c(OC)c2)cc1 | 28% (inactive) |
| CN(C)/C(=N\OC(=O)c1ccccc1)c1nonc1N | 23.1% (inactive) |
| COc1ccc(S(=O)(=O)NC(C)C)cc1C(=O)NC1CCCCC1 | 2.99% (inactive) |
| CCn1nc(C(=O)NNC(=O)C2CSC3(C)CCC(=O)N23)c2ccccc2c1=O (stereo not drawn) | 4.8% (inactive) |
| COc1ccc(/C=C2/C(=O)N(c3ccccc3)N=C2C)c(OC)c1 | -9.74% (inactive) |
| O=C1OC(OC(=O)c2ccccc2Br)C(N2CCOCC2)=C1Cl (stereo not drawn) | -12.8% (inactive) |
| O=C(CSc1c2c(nc3ccc(Cl)cc13)CCCC2)NCc1ccco1 | -92.7% (active) |
| COc1ccccc1N1N=C(c2cccs2)CC1c1ccccc1 (stereo not drawn) | 24% (inactive) |

| SMILES | activity change |
| --- | --- |
| O=C(Nc1cccc(C(=O)O)c1)/C(=C\c1ccccc1)NC(=O)c1ccc(Br)o1 | -24.2% (inactive) |
| CC(=O)CC[C@@H](C)O[C@@H]1OC(C)[C@H](O)CC1O (stereo partly drawn) | 29.3% (inactive) |
| Cc1ccc(NC2=C(Cl)C(=O)OC2OC(=O)c2ccccc2C)cc1 (stereo not drawn) | -89.8% (active) |
| CCS(=O)(=O)Nc1cccc(-c2cc(-c3ccccc3)c3cc(C)ccc3n2)c1 | -99.4% (active) |
| CCC1C=C(c2ccccc2)C=CN=C1N(CC)CC (stereo not drawn) | -9.78% (inactive) |
| CCOc1c(OC)cc(C2C(C#N)=C(N)Oc3n[nH]c(-c4ccncc4)c32)cc1OC (stereo not drawn) | 25.5% (inactive) |
| Cc1cc2oc(=O)cc(CN(C)Cc3ccccc3)c2cc1Cl | -8.49% (inactive) |
| COC(=O)[C@H](Cc1ccccc1)NC(=O)Nc1ccc(S(N)(=O)=O)cc1 | 9.1% (inactive) |
| CCc1nc2c(OCC(=O)C(C)(C)C)cccn2c1N(C)C(=O)c1ccccc1F | 32.1% (inactive) |
| Cc1cccc(N(C)C(=O)c2cc3c(=O)[nH]c4ccc(C)cc4c3s2)c1 | 3.44% (inactive) |
| CCN1CCN(C(=O)N(Cc2ccc(Cl)cc2)S(=O)(=O)c2ccc(C)cc2)CC1 | -3.62% (inactive) |
| CCCOC1CCCN(Cc2cn(C)nc2-c2ccccc2F)C1 (stereo not drawn) | -7.48% (inactive) |
| Cc1cccn2c(=O)c3cc(C(=O)NC4CCCCC4)sc3nc12 | -16.1% (inactive) |
| O=C1C(=O)N(CC2COc3ccccc3O2)c2ccccc21 (stereo not drawn) | 11.2% (inactive) |
| COC(=O)[C@@]12C[C@@H](CC(=O)N3CCC(c4ccccc4)CC3)C(=O)N(Cc3ccccc3)C1=CCC(C)(C)C2 | -70.2% (active) |
| COc1ccc(S(=O)(=O)N2CCSCC2)cc1 | 0% (inactive) |
| Cc1cccn2c(=O)c(/C=C(\C#N)C(N)=O)c(N3CCCCCC3)nc12 | -18.7% (inactive) |
| O=C(Cn1cc(C(F)(F)F)ccc1=O)Nc1ccc2c(c1)OCCO2 | -6.35% (inactive) |
| Cc1ccc(S(=O)(=O)NN=C2CC(C)(C)CC(=O)C2(C)C)cc1 | 0.854% (inactive) |
| CCOc1ccc(OCc2ccc(C(=O)Nc3cccc(C)n3)o2)cc1 | -69% (active) |
| CCOC(=O)C1(CCOC)CCN(Cc2ccc(C(=O)OC)cc2)CC1 | 4.83% (inactive) |
| COc1ccc(N2C(=O)C3C(C2=O)C(C(=O)c2ccccc2)N2CCCC32)cc1 (stereo not drawn) | -82.1% (active) |

| SMILES | activity change |
| --- | --- |
| O=[N+]([O-])c1ccc(C=NN=Cc2ccc([N+](=O)[O-])cc2)cc1 | -8.06% (inactive) |
| COc1ccc(N)c(C)c1 | -25.8% (inactive) |
| NC(CSC1(c2ccccc2)c2ccccc2-c2ccccc21)C(=O)O (stereo not drawn) | 24.5% (inactive) |
| CC(=O)OCC1(O)CC23CCC4c5ccoc5CCC4(C)C2CCC1C3 (stereo not drawn) | -29.5% (inactive) |
| COc1ccc(S(=O)(=O)N2CCC(C(=O)NCCC(=O)Nc3ccccc3OC)CC2)cc1 | 2.12% (inactive) |
| O=C(Nc1ccccc1F)c1cc(S(=O)(=O)N2CCCCC2)cs1 | 6.67% (inactive) |
| O=C(COC(=O)Cc1ccc(Cl)cc1Cl)NCc1ccco1 | 0.688% (inactive) |
| CCC(=O)Nc1ccc(Nc2nc(Cl)nc(Nc3ccc(NC(=O)CC)cc3)n2)cc1 | -8.11% (inactive) |
| COc1ccc2sc(N(CCCN(C)C)C(=O)c3ccc(S(=O)(=O)N(C)C4CCCCC4)cc3)nc2c1 | -72.4% (active) |
| Cn1c(=N)n(CC(O)c2cccs2)c2ccccc21 (stereo not drawn) | 0% (inactive) |
| CCOc1ccc(/C=N/OCC(=O)NCc2cccs2)cc1 | -0.513% (inactive) |
| CC(=O)Nc1cc(-c2ccc(N3CCN(C)CC3)cc2)cn2c(-c3cccc(C(=O)N(C)C)c3)cnc12 | -6.52% (inactive) |
| COc1cccc(CNS(=O)(=O)c2ccc3c(c2)N(C(C)=O)CCS3)c1 | -9.03% (inactive) |
| CCN(CC)CCN(C(=O)c1cccc([N+](=O)[O-])c1)c1nc2ccc(OC)cc2s1 | -20.4% (inactive) |
| O=C(NC1=CC(=O)c2ccccc2C1=O)c1ccccc1 | -96.1% (active) |
| CCCCN1C(N)=NC[C@@H]1Cc1ccccc1 | 5.9% (inactive) |
| OCC(CO)(CO)NCc1ccc(-c2ccccc2)cc1 | 6.61% (inactive) |
| CCc1nc(C)cn1S(=O)(=O)c1cc(OC)c(C)cc1C | 30.3% (inactive) |
| CCCCNC(=O)CCn1c(=O)c2ccccc2n(Cc2cc(C)ccc2C)c1=O | -9.41% (inactive) |
| O=[N+]([O-])c1ccc2[nH]c3c(c2c1)CCCC3O (stereo not drawn) | -14.8% (inactive) |
| CCc1ccc(-c2nn(-c3ccccc3C)cc2C(=O)N2CCN(C3CCS(=O)(=O)C3)CC2)cc1 (stereo not drawn) | 16.7% (inactive) |
| COc1ccc(Nc2ccc3ccccc3c2)cc1 | -4.37% (inactive) |
